Insulin prom up: MIN6 insulin promoter up-regulation. MIN6 insulin promoter-GFP reporter, high-content imaging; stronger effect = higher value. z-score at 5 µM. 190,000 tested, 0.3% active;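 active = z-score above 3 at 5 µM with at least 500 cells counted in the well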
L major viab: Leishmania major promastigote growth inhibition. Leishmania major promastigotes, resazurin fluorescence viability. inhibition, % at 10 µM. 200,000 tested, 9% active; in the data active = inhibition above about 50%;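 note: promastigotes grown with compound for 44 hours at 28 °C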
PTEN del growth: PTEN-deleted cell growth suppression. AID 827. HCT116 PTEN-null viability, CellTiter-Glo, 60 h; stronger effect = lower value. viability, % at 10 µM. 140,000 tested, 1.2% active;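 active = viability at or below a set limit, 4 SD under the median of all tested compounds, cut at about 3.7% in these data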;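 note: PTEN knockout HCT116 line with beta catenin targeted HCT116 as companion control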
Autophagy HCS: autophagy modulation, high-content screen; MEF GFP-LC3 puncta imaging; test concentration mostly 10 µM; calls only at 10 µM (by protocol); 190,000 tested, 0.98% active; AID 463193;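 active = percentage of spot-positive cells more than 3 SD above its plate mean, without a fluorescence outlier flag or 80% toxicity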
Insulin prom inh: TRM-6 insulin promoter activity inhibition. TRM-6 cells (human fetal islet line), insulin promoter-eGFP reporter, imaging; reporter expression induced with tamoxifen. inhibition, % at 2 µM. 130,000 tested, 0.9% active. AID 1273;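 active = inhibition above the mean plus 3 SD, with well images judged a real hit on visual review, cut at about 60% in these data, passing the limit was not always enough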
bCat KO growth: beta-catenin-lacking colon tumor cell growth suppression; HCT116 beta-catenin knockout viability, CellTiter-Glo, 60 h; stronger effect = lower value; viability, % at 10 µM; 140,000 tested, 1.5% active; AID 818;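 active = viability at or under a set limit, the compound median less 4 SD, cut at about 6% in these data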
Large screens that a line does not name were inactive. Sampled rows, rich in hits. Any-hit rate of the full collection: about 9.6%.

CC(=O)c1cccc(NC(=O)c2ccc(-c3ccccc3[N+](=O)[O-])o2)c1	L major viab 75
Cc1nnn(C23CC4CC(CC(CC(=O)Nc5ccc(C)c(C)c5)(C4)C2)C3)n1	L major viab 68
O=C(Nc1ccsc1C(=O)N1CCCC1)c1ccccc1	Insulin prom inh 91 (no result: PTEN del growth, bCat KO growth)
CCSc1nc(C)cc(C)c1S(=O)(=O)c1ccccc1C	L major viab 88
N#CC(C#N)=C1C=CC=CN1/C(=C\c1ccco1)C(=O)c1ccc(Br)cc1	Insulin prom up inconclusive
Cc1ccc2c(c1)nnn2C1CCN(CC(=O)Nc2ccccc2N2CCOCC2)CC1	L major viab 59
CCCCNc1nc2c(S(=O)(=O)c3ccccc3)nnn2c2ccccc12	none (no result: PTEN del growth, Insulin prom inh, bCat KO growth)
O=Nc1c(O)n(Cc2ccc(Cl)cc2)c2ccccc12	Insulin prom up 3
COc1cccc(-c2nnc(Nc3nc4c(F)cccc4s3)o2)c1	none
N#Cc1c(N2CCCCC2)nc(N2CCCCC2)c2c1CCN(Cc1ccccc1)C2	L major viab 100
O=C(Nc1ccccc1)ON=C1CCCC1	none
Cc1cccc(-c2cc(C(=O)NCc3ccccn3)c3ccccc3n2)c1	none (no result: Insulin prom inh)
CC(C)CC(=O)NC(=S)Nc1cccc(NC(=O)c2ccccc2Cl)c1	none (no result: Insulin prom up)
COC(=O)CN1C(=S)N(c2ccc(Cl)cc2)C(=O)C1CC(=O)Nc1ccccc1 (centres undefined)	L major viab 64
O=C(Cn1cnc2c(nnn2Cc2ccccc2F)c1=O)NCC1CCCO1 (centres undefined)	Autophagy HCS active
Cc1ccccc1NC(=S)N(CCCN1CCOCC1)Cc1ccccn1	L major viab 65.2
O=C(NCCc1c[nH]c2ccccc12)c1cc2sccc2n1Cc1ccccc1	L major viab 100
O=C(Cn1ncc(Cl)c(Cl)c1=O)N1CCN(S(=O)(=O)c2ccc3ccccc3c2)CC1	L major viab 99, PTEN del growth 1.1, Autophagy HCS active, bCat KO growth 1.1 (no result: Insulin prom inh)
CCC(=O)NNC(=S)NC(=O)c1ccc(C)cc1	none (no result: PTEN del growth, Insulin prom inh, bCat KO growth)
Cc1nc(/N=C(\N)NC(=O)N2c3ccccc3Sc3ccccc32)nc2ccccc12	L major viab 97
COc1ccc(-c2oc(NC(=O)CCl)c(C#N)c2-c2ccc(OC)cc2)cc1	L major viab 100, bCat KO growth 5.8
Cc1cc(Cl)c(OCCOCCN2CCCCC2)c(Br)c1	L major viab 97
O=C(CCl)Oc1ccc2occ(C(=O)c3cccs3)c2c1	none
O=C(Nc1cccc(Cl)c1)Nc1cccc(Cl)c1	none (no result: Insulin prom up)
COc1ccc(S(=O)(=O)N2CCOCC2)cc1NC(=O)c1cc2c(s1)CCCC2	none (no result: Insulin prom inh)
CC(C)C1CC(CCN)(Cc2ccccc2)CCO1 (centres undefined)	none (no result: PTEN del growth, bCat KO growth)
COc1ccc(-c2cn3c(C)c(C(=O)Nc4ccncc4)sc3n2)cc1	L major viab 100 (no result: Insulin prom inh)
CCOC(=O)c1sc(NC(=O)C2CCCO2)c(C(=O)OCC)c1C (centres undefined)	none (no result: L major viab, PTEN del growth, Autophagy HCS, Insulin prom inh, bCat KO growth)
COc1cccc(C=Nc2ccccc2C(=O)Nc2ccccc2)c1O	L major viab 51.9
Cc1cccc(Nc2nc(N3CCCCC3)nc(N3CCCCC3)n2)c1	none (no result: Insulin prom up)
O=C(Nc1cccc(Cl)c1)Nc1ccc(Br)cc1F	L major viab 67.6
Cn1c(CN2CCCCC2)c(C#N)c2ccccc21	none (no result: Insulin prom up)
CCN(CC)CCNC(=O)C1CCC(=O)N1CCc1ccccc1 (centres undefined)	none
CCOc1ccc2c(c1)C(c1ccc(C)o1)=NNC(c1ccncc1)=N2	Autophagy HCS active (no result: PTEN del growth, Insulin prom inh, bCat KO growth)
COc1cc2c(cc1OC)CN(CC(=O)Nc1cccc(C)c1)CC2	none
O=C(NCCO)c1cc([N+](=O)[O-])cc2c1C=Cc1ccccc1O2	L major viab 95 (no result: PTEN del growth, bCat KO growth)
Cc1ncc([N+](=O)[O-])n1Cc1ccccc1	L major viab 73 (no result: Insulin prom up)
Cc1ccc(S(=O)(=O)/C(=C/Cl)NC(=O)c2ccccc2)cc1	L major viab 99, bCat KO growth 6.0
CC(C)=C1SC(N2CCN(c3ccc(C)cc3)CC2)=NC1=O	none
CCOC(=O)CCCCCN(Cc1ccccc1)S(=O)(=O)c1ccc([N+](=O)[O-])cc1	L major viab 97 (no result: Insulin prom inh)
Cc1ccc(N(C)C(=O)N2CCN(S(=O)(=O)c3c(C)cc(C)cc3C)CC2)cc1	L major viab 98 (no result: PTEN del growth)
COc1cccc(/C=N/NC(=O)c2cc3c(OC)c(OC)ccc3[nH]2)c1OC	L major viab 73
CCOC(=O)c1c(C)nn(Cc2cccc(Cl)c2)c1N	none
COC(=O)c1ccc(SCC(=O)NC2CCCC2)c([N+](=O)[O-])c1	L major viab 60 (no result: Insulin prom up)
CCc1n[nH]c2c1/C(=N/O)CCC2	none (no result: Insulin prom inh)
CCc1ccc(/C=C2/C(=O)N(CC)C(=S)N2C)s1	Insulin prom inh 69
CCS(=O)(=O)N1CCC(C(=O)N2CCN(Cc3ccccc3)CC2)CC1	none (no result: PTEN del growth, bCat KO growth)
CCn1nnc2sc3c(c2c1=O)CCC(C)C3 (centres undefined)	Insulin prom up 3.6, Insulin prom inh 78
CCOC(=O)C1CCCN(Cc2ccccc2Cl)C1 (centres undefined)	none
Cc1ccnn1CC(=O)N/N=C/c1ccc([N+](=O)[O-])s1	none (no result: L major viab, PTEN del growth, Autophagy HCS, Insulin prom inh, bCat KO growth)
Cn1c2ccccc2c2nnc(SCC(=O)NCc3ccoc3)nc21	none (no result: PTEN del growth, Insulin prom inh, bCat KO growth)
COCCCNC(=O)CCSc1ccc(Cl)cc1	none (no result: Insulin prom inh)
Cc1ccccc1Cn1c(CN2CCc3ccccc3C2)nc2c1c(=O)n(C)c(=O)n2C	L major viab 81 (no result: Insulin prom up)
COc1ccc(C)cc1S(=O)(=O)N(CC(=O)Nc1cccc([N+](=O)[O-])c1)c1ccccc1	L major viab 56.0 (no result: Insulin prom inh)
C[C@H]1COC2=C1C(=O)C(=O)c1c2ccc2c1CCCC2(C)C	none (no result: PTEN del growth, Insulin prom inh, bCat KO growth)
Cc1nn(-c2ccccc2)c(Cl)c1/C=N/NC(=O)c1cccc(S(=O)(=O)N2CCCC2)c1	none
CC(Cc1ccsc1)NC(=O)CCc1nnc(CCc2ccccc2)o1 (centres undefined)	none (no result: PTEN del growth, Insulin prom inh, bCat KO growth)
c1ccc(-c2ccccc2OCCOCCN2CCCCC2)cc1	L major viab 72
COc1cc(CNCc2cccs2)ccc1OCC(=O)NC(C)(C)C	L major viab 89
C=CCN(C)CC/C=C1\c2ccccc2CSc2ccccc21	L major viab 100 (no result: Insulin prom up)
O=C(N/N=C/c1ccc2c(c1)OCO2)c1cc(-c2ccccc2Cl)nc2ccccc12	L major viab 56
CCOC(=O)c1c(-c2ccccc2)csc1NC(=S)NC	L major viab 62
Nc1nnnn1/N=C/c1ccc(O)cc1	none (no result: Insulin prom up, Insulin prom inh)
Cc1ccc(S(=O)(=O)Nc2cc(C(C(=O)OC(C)C)C(=O)C(F)(F)F)c(O)c3ccccc23)c(C)c1 (centres undefined)	L major viab 92 (no result: Insulin prom inh)
Cc1ccc2cccc(OCC(=O)NCc3ccco3)c2n1	none (no result: Insulin prom inh)
Cc1cccc(NC(=O)c2ccccc2NC(=O)CCC(=O)O)c1	Insulin prom inh 79

Screening results: PubChem, several laboratories
